The supplement of paper PMC6555819

Legend:
Test in all cases: PBM binding z-score (relative to random genomic background probes); higher = stronger binding; sequences stand for … in GC…GCGATTGACAGCGTAGAATGAAGG
[1] = test system: FXR:RXRa (NR concentration 270 nM, RXRa partner concentration 90 nM)
Outline: (§1)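 Scanned fluorescence from custom Agilent 4×180K protein-binding microarrays was regression-normalized. Binding z-scores use random background probes as reference. Ligand-free nuclear receptor dimers were incubated on the arrays for 1 h and detected with antibodies against each partner (one per run).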

[2] = test system: LXRa:RXRa (NR concentration 270 nM, RXRa partner concentration 90 nM)
Outline: as §1

[3] = test system: LXRa homodimer (NR concentration 270 nM)
Outline: as §1

[4] = test system: LXRb:RXRa (NR concentration 270 nM, RXRa partner concentration 90 nM)
Outline: as §1

[5] = test system: LXRb homodimer (NR concentration 270 nM)
Outline: as §1

[6] = test system: PPARa:RXRa (NR concentration 270 nM, RXRa partner concentration 90 nM)
Outline: as §1

[7] = test system: PPARg:RXRa (NR concentration 180 nM, RXRa partner concentration 90 nM)
Outline: as §1

[8] = test system: PPARg:RXRa 270nM:90nM, anti-RXR (NR concentration 270 nM, RXRa partner concentration 90 nM)
Outline: as §1

[9] = test system: PPARg:RXRa 30nM:10nM, anti-RXR (NR concentration 30 nM, RXRa partner concentration 10 nM)
Outline: as §1

[10] = test system: PPARg:RXRa 90nM:30nM, anti-RXR (NR concentration 90 nM, RXRa partner concentration 30 nM)
Outline: as §1

[11] = test system: PPARg:RXRa DBDmut IVT, anti-RXR (DBD mutation: RXRa K156A/R161A, NR concentration 270 nM, RXRa partner concentration 90 nM)
Outline: as §1

[12] = test system: PPARg:RXRa IVT, anti-PPARg (NR concentration 270 nM, RXRa partner concentration 90 nM)
Outline: as §1

[13] = test system: PPARg DBDmut:RXRa IVT, anti-PPARg (DBD mutation: PPARg1 K132A/R137A, NR concentration 270 nM, RXRa partner concentration 90 nM)
Outline: as §1

[14] = test system: PPARg DBDmut IVT, anti-PPARg (DBD mutation: PPARg1 K132A/R137A, NR concentration 270 nM)
Outline: as §1

[15] = test system: PPARg homodimer (NR concentration 180 nM)
Outline: as §1

[16] = test system: PXR:RXRa (NR concentration 270 nM, RXRa partner concentration 90 nM)
Outline: as §1

[17] = test system: PXR homodimer (NR concentration 270 nM)
Outline: as §1

[18] = test system: RARa:RXR (NR concentration 270 nM, RXRa partner concentration 90 nM)
Outline: as §1

[19] = test system: RARa homodimer (NR concentration 270 nM)
Outline: as §1

[20] = test system: RARb:RXRa (NR concentration 270 nM, RXRa partner concentration 90 nM)
Outline: as §1

Row | Sequence | PBM binding z-score [1] | PBM binding z-score [2] | PBM binding z-score [3] | PBM binding z-score [4] | PBM binding z-score [5] | PBM binding z-score [6] | PBM binding z-score [7] | PBM binding z-score [8] | PBM binding z-score [9] | PBM binding z-score [10] | PBM binding z-score [11] | PBM binding z-score [12] | PBM binding z-score [13] | PBM binding z-score [14] | PBM binding z-score [15] | PBM binding z-score [16] | PBM binding z-score [17] | PBM binding z-score [18] | PBM binding z-score [19] | PBM binding z-score [20]
1 | ATATGTAGGTTACATCCGCGTCATTCAGGCTATG | 0.387 | 1.31 | 0.198 | 0.733 | 0.789 | 3.15 | 4.94 | 3.92 | 1.86 | 3.52 | 7.33 | 7.28 | 2.01 | 1.99 | 0.907 | 0.229 | 0.0394 | 0.412 | 0.447 | 0.941
2 | TCAGACAGGTGAAGGTAGCTCAGGTACGCAGTCG | 0.513 | 0.567 | -0.0814 | 0.434 | -0.218 | 1.02 | 0.481 | 1.75 | 3.33 | 2.65 | 2.37 | 0.501 | 0.112 | 0.071 | 0.349 | 0.216 | -0.0197 | 0.316 | 0.354 | 1.07
3 | AGTCAAAGTTCAGGACGAGGTAACATAAAGCACG | 4.23 | 4.01 | 1.38 | 2.25 | 0.512 | 3.45 | 4.84 | 4.91 | 2.27 | 4.16 | -0.187 | 1.85 | 1.18 | 0.12 | 2.12 | 3.37 | 1.47 | 3.33 | 0.906 | 4.15
4 | TCTGCTAGGTCTACGATGGTCAGCTAATCTGCTA | -0.634 | -0.811 | -1.12 | -0.871 | -0.759 | -0.453 | -0.582 | -0.0115 | 1.48 | 0.437 | 0.395 | -0.0472 | -1.03 | -0.797 | -2.36 | -0.731 | -1.3 | -1.07 | -0.904 | -0.194
5 | ATATGTAGGTTATCGGGTCATTCACTTTGCGCAT | 3.3 | 3.17 | 2.13 | 3.23 | 1.51 | 5.02 | 7.09 | 6.26 | 3.66 | 5.87 | 7.73 | 7.65 | 4.35 | 2.87 | 2.48 | 3.44 | 1.07 | 4.15 | 2.17 | 2.64
6 | CGTCCAAGGTCAAAGGTCAGTGATGAGATGACGG | 8.34 | 6.88 | 3.97 | 6.55 | 2.01 | 7.15 | 10.7 | 8.75 | 8.43 | 9.31 | 4.14 | 5.89 | 0.972 | 0.974 | 3.97 | 6.83 | 1.94 | 8.65 | 1.61 | 6
7 | CCTCGGAGGACAGAAGGTCAGAGGTGTCCGCTTT | 1.1 | 1.45 | 0.406 | 0.796 | -0.636 | 2.06 | 0.463 | 1.58 | -0.408 | 0.771 | -0.101 | 0.357 | -1.36 | -1.55 | 0.853 | 1.4 | 0.183 | 2.11 | 0.0276 | 3.32
